According to PubChem BioAssay (NCI):
Values joined by “and” are separate entries in the source; they are usually repeats but may differ in a detail not shown here. Equal values may be shown once. The panel holds about 83,000 compounds, 20% with a hit somewhere; the sample as a whole holds those more often.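 Note: values are percent growth. 100 is the growth of untreated cells, values between 100 and 0 indicate rising inhibition; between -100 and 0 indicates cell death.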 Some structures have more than one record in an assay (separate samples or runs), and their calls can disagree. Active and inactive are the calls of the source. The calls were made as follows: active = growth percent below 10; inactive = the rest.

Tested on: HL-60(TB) leukemia
Assay: NCI-60 one-dose screen, 48 h (100 = growth as untreated, 0 = no growth, -100 = all killed)
Conditions: 10 µM unless noted

SMILES | growth
C#CC(C)(O)c1ccc(Cl)cc1 (stereo not drawn) | 109% (inactive)
Cn1cc(-c2csc(-c3ccc(Cl)cc3)n2)c2cccnc21 | 7.96% [100 µM] (active)
CC1=NC2=CC=CC3=NC(C(Cl)(Cl)Cl)=NC(=N1)N23 | 25.2% (inactive)
COc1ccc(C2CC(c3cccc(OC)c3)=NN2C(=O)c2cc(OC)c(OC)c(OC)c2)cc1 (stereo not drawn) | -44.1% (active)
O=C(Nc1nc2ccc(F)cc2s1)c1cc(-c2ccc(F)cc2)n2nc(-c3ccccc3)cc2n1 | 92.9% (inactive)
O=C(Nc1ccc(Oc2ccc(Nc3nc4ccccc4s3)cc2)cc1)Nc1ccc(Cl)c(Cl)c1 | 21.1% (inactive)
Cc1c(C(=O)NC(Cc2ccccc2)C(O)C(=O)NCc2ccc(F)cc2)[nH]c2ccccc2c1=O (stereo not drawn) | 82% (inactive)
COc1ccc(CCn2cnn3c(=O)c4ccccc4nc3c2=O)cc1OC | 92.4% (inactive) and 103% (inactive)
Nc1nc(N)nc(NCc2ccccc2)n1 | 98.6% (inactive)
C[n+]1ccc(Nc2ccc(NC(=O)c3ccc(Nc4cc[n+](C)c5ccc(N)cc45)cc3)cc2)cc1 | 82.3% (inactive)
O=C(Nc1cccc(-n2cc(-c3ccncc3)c(-c3ccc(Cl)c(O)c3)n2)c1)Nc1ccc(Cl)c(Cl)c1 | -6.98% (active)
CN(C)CCCC1(c2ccc(F)cc2)OCc2cc(-c3cncc4ccccc34)ccc21 (stereo not drawn) | 10.7% (inactive)
Cc1cc(Nc2ccc(Cl)c(Cl)c2)nc(N)n1 | 62.7% (inactive)
CCCCCC(=O)N1c2ccccc2NC2=C(C(=O)CC(c3ccc(OC)c(OC)c3)C2)C1c1ccc(C(F)(F)F)cc1 (stereo not drawn) | 45.4% (inactive)
CCN1CC(=O)N(/N=C2\C(=O)Nc3ccccc32)C1=S | 82.7% (inactive)
CCOC(=O)c1c(NC(=O)c2ccc(C(C)C)cc2)sc2c(CN(C)C)c(O)ccc12 | -34.8% (active)
N=C(N)N1CCc2ccccc2C1 | 93.6% (inactive) and 109% (inactive)
O=C(C=P(c1ccccc1)(c1ccccc1)c1ccccc1)c1ccc(Br)cc1 | 8.84% (active)
COC(=O)c1cccc(NC(=O)c2ccc(-c3cccc(N)c3)o2)c1 | 99.9% (inactive)
OCCNc1nc(NCCO)nc(Nc2ccc(C3=NN(c4ccc(Cl)cc4)C(c4ccc(Cl)cc4)C3)cc2)n1 (stereo not drawn) | 46.2% (inactive)
CCC(CC)C(=O)OC(C)COc1ccc(C(C)(C)C)cc1 (stereo not drawn) | 104% (inactive)

SMILES | growth
CC(=O)/C(=C\c1c(-c2ccccc2)[nH]c2ccccc12)S(C)(=O)=O | -55.2% (active)
O=S(=O)(O)C1(O)CCCCC1 | 87.6% (inactive)
CN1C(=O)N(C)C2C1NN=c1s/c(=C\c3cccnc3)c(=O)n12 (stereo not drawn) | 82.7% (inactive)
O=C(Nc1ccc(CN2CCc3nc4cc(O)c(O)cc4cc32)cc1)c1ccc(Cl)c(Cl)c1 | 114% (inactive)
N#CCCn1cnc2c(N)ncnc21 | 98.6% (inactive)
CC1=C(/C=C/C(C)=C/C=C/C(C)=C/C=N/NC(=S)NC(=S)N/N=C/C=C(C)/C=C/C=C(C)/C=C/C2=C(C)CCCC2(C)C)C(C)(C)CCC1 | 11.7% (inactive) and -28.1% (active)
CCOC(=O)c1c(NC(=O)C2CCCCC2C(=O)O)sc2c1CCCC2 (stereo not drawn) | 102% (inactive)
O=S(=O)(CC(O)(c1ccccc1)c1ccccc1)CC(O)(c1ccccc1)c1ccccc1 | 108% (inactive)
CN1C(=O)N(C)C2Nn3c(s/c(=C\c4ccc(Cl)cc4Cl)c3=O)=NC21 (stereo not drawn) | 41.5% (inactive)
Clc1ccc(C2c3ccccc3-c3nccn32)c(Cl)c1 (stereo not drawn) | 48.6% (inactive)
Cc1ccc(NC(=O)Nc2ccc(Nc3ncnc4sc5c(c34)CCOC5)cc2)cc1Cl | 108% (inactive)
COc1cc(Cn2c(-c3nonc3N)nc3ccccc32)ccc1C | -3.72% (active)
COc1ccc(-c2nc(NC(=O)CS(=O)(=O)c3ccc(F)cc3)sc2C)cc1 | 51.6% (inactive)
COC(=S)SCN(CSC(=S)OC)c1ccc(Cl)cc1 | 90.4% (inactive)
O=C(c1ccccc1)C(O)C(Br)(CBr)c1ccccc1 (stereo not drawn) | 65.4% (inactive)
N#C/C(=C\c1ccc2ccccc2c1)c1cc2ccccc2[nH]1 | 10.5% (inactive)
N#Cc1cccc(-c2c(-c3ccc4ccccc4c3)oc3ccccc3c2=O)c1 | 6.17% (active)
CCN1C(=O)N(CC)C2C1NN=c1s/c(=C3\C(=O)N(C(C)C)c4ccccc43)c(=O)n12 (stereo not drawn) | -22.6% (active)
COc1ccc(-c2conc2-n2nc(-c3ccccc3)nc2-c2ccccc2)cc1 | 99.3% (inactive)
C[C@@H](C(=O)NCCCC#Cc1cnc(Nc2ccc(C#N)cc2)nc1NC1CC1)N(C)C(=O)/C=C/CN(C)C | 42.6% (inactive)
Cn1c2c(c3ccc(Cl)cc31)-n1cccc1C2=O | 64.9% (inactive)

SMILES | growth
CCOC(=O)c1nc2c3ccccc3ccn2c1C(=O)OCC | 97.1% (inactive)
[2H]c1nc(Nc2ncc3cc(C(=O)N(C)C)n(C4CCCC4)c3n2)c([2H])c([2H])c1N1C([2H])([2H])C([2H])([2H])NC([2H])([2H])C1([2H])[2H] | 14.6% (inactive)
CCOc1nc(-c2ccccc2)cc2c(O)c(C(=O)N/N=C/c3ccccc3O)[nH]c(=O)c12 | 133% (inactive)
O=C1c2ccccc2C(=O)c2c1ccc(C(Br)Br)c2Cl | -9.24% (active)
O=C(NCc1ccc(Cl)cc1Cl)C1CCC(=O)N1c1cccs1 (stereo not drawn) | 99% (inactive)
CCc1ccc(CCCC(=O)O)cc1 | 98.8% (inactive)
CN(C)c1ccc(-c2c(C#N)c(N)nn2C(=O)c2ccc(NC(=O)c3ccccn3)cc2)cc1 | 96.5% (inactive)
CCN(CC)Cc1cc2[nH]c3c4ccc(Cl)cc4ncc3c2cc1OC | -72.1% (active) and 94.6% (inactive)
CCNC(=O)CCCCC(=O)c1c(C)[nH]c(/C=C2\N=C(c3ccc[nH]3)C=C2OC)c1C | 66.9% (inactive)
O=C(Nc1ccc(F)cc1F)c1cc(Br)ccc1O | -36.2% (active)
CCC(O)c1ccc(Br)cc1NC(=O)c1cccc(Cl)c1 (stereo not drawn) | -6.38% (active)
CO[C@H]1/C=C/O[C@@]2(C)Oc3c(C)c(O)c4c(O)c(c(/C=N/N5CCN(C)CC5)c(O)c4c3C2=O)NC(=O)/C(C)=C\C=C\C(C)[C@H](O)[C@@H](C)[C@@H](O)[C@@H](C)[C@@H](OC(C)=O)[C@@H]1C (stereo partly drawn) | 104% (inactive)
Cc1cnc(N)nc1OCCNC(=O)c1cccc(-c2ccc(S(=O)(=O)Nc3ccc4c(c3)N(C(=O)C3CC3)CCC4)cc2)c1 | 43.3% (inactive)
CC[C@]12C=CCN3CC[C@@]4(c5cc(NC(=O)CCC(=O)O[C@H]6CC[C@H]7[C@@H]8CCC9=CC(=O)CC[C@@H]9[C@H]8CC[C@]67C)c(OC)cc5N(C)[C@H]4[C@@](O)(C(=O)OC)[C@@H]1OC(C)=O)[C@@H]32 | 62.5% (inactive)
COc1cc2cc(Oc3ccc(NC(=O)c4cccc(C(F)(F)F)c4)cc3)c(C)nc2cc1OC | 27.8% (inactive)
N=C(N)c1ccc(-c2ccc(-c3cncc4ccccc34)s2)cc1F | -45.5% (active)
O=C(O)c1cn(C2CC2)c2cc(N3CCN(C(=O)c4cc(-c5ccc(Cl)cc5)nc5ccccc45)CC3)c(F)cc2c1=O | 101% (inactive)
Cn1c(=O)c2nc(/C=C/c3ccccc3)c(=O)[nH]c2n(C)c1=S | 98.2% (inactive)
CCNC(=O)c1[nH]cc(-c2ccccc2)c1-c1cc(OC)c2c(c1OC)OCO2 | 94.7% (inactive)
N#Cc1c(N)nc2c(C#N)c(NC(=O)c3ccccc3)nn2c1-c1ccccc1 | 93% (inactive)
CCOC(=O)c1sc2ncc(-c3ccc(C)cc3)n2c1C | 75.4% (inactive)

SMILES | growth
c1ccc2cc3nc4cc5ccccc5cc4nc3cc2c1 | 90.5% (inactive)
Cc1cc(N2CCOCC2)nc(N2CCOCC2)n1 | 97.9% (inactive)
C#Cc1ccc(-n2c(/C=C/c3ccc(Cl)c(F)c3)nc3ncccc3c2=O)cc1 | -35.9% (active)
NC(Cc1ccccc1)C(=O)NC(Cc1ccccc1)C(=O)O (stereo not drawn) | 105% (inactive) and 102% (inactive)
N#C/C(=C\c1ccc(-c2ccc(Br)cc2)o1)c1nc(-c2ccco2)cs1 | 89.3% (inactive)
N#Cc1c(-c2ccc(C(F)(F)F)cc2)cc(NCC2CCS(=O)(=O)CC2)n2c1nc1ccccc12 | 88.5% (inactive)
O=P(O)(O)OCC(O)CO (stereo not drawn) | 97.7% (inactive)
CCN(CC)CCCCCCNc1cc(OC)cc2cccnc12 | -57.3% (active)
O=[N+]([O-])c1ccc(Oc2cccnc2)c([N+](=O)[O-])c1 | -10.1% (active)
CN(C)c1ccc(C(=N)c2ccc(N(C)C)cc2)cc1 | 12.3% (inactive) and 6.84% (active)
COc1ccccc1S(=O)(=O)Nc1ccc2c(c1)CN(C)C(=O)N2 | 21.9% (inactive)
CC(=O)c1ccc2c(c1)N(CCCN1CCN(CCO)CC1)c1ccccc1S2 | 73.9% (inactive) and 2.94% (active)
COc1ccc(-c2ccc(-c3ccc(C(=N)N)c(F)c3)s2)cc1 | -79.4% (active)
N#CC1=C(N)Oc2cc(N)ccc2C1c1ccc(F)cc1 (stereo not drawn) | 88.9% (inactive)
O=C1OC(c2ccccc2)=N/C1=C\c1ccccc1 | 113% (inactive)
Cc1ccc(Nn2c(SCC(=O)Nc3nc(-c4ccccc4)cs3)nc(C)c2C)cc1 | 63.8% (inactive)
CSc1nc(N)c(CNC(C)c2ccccc2)c(=O)n1C (stereo not drawn) | 81.1% (inactive)
COc1ccc(CN2c3ccccc3Sc3ccccc32)cc1F | -7.46% (active)
Cc1c(C)c(N2C(=O)C=CC2=O)c(C)c(C)c1N1C(=O)C=CC1=O | 57.5% (inactive)
O=C(/C=C/C=C/c1ccccc1)c1ccco1 | -38.2% (active)
